In all, about 360,000 compounds went through this assay and about 3,100 (0.86%) were called active.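 How the source made its calls: active means inhibition or corrected inhibition above about 18%, plus a signal ratio from 0.5 to 1.5 (limit read from the data, passing the limit was not always enough); inactive means the rest.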 Shown is part of a subset that was picked to be rich in actives.

In the assay the target is Neuropilin-1 (Homo sapiens) (UniProt O14786). The experiment in a line: modulators of CendR peptide binding to NRP-1, primary screen, biochemical, fluorescence polarization, uHTS (AID 602438). As to conditions: FAM-RPARPAR peptide binding to NRP-1, fluorescence polarization; at 25 µM; hits give high values.
Chain of Neuropilin-1 (Homo sapiens) (O14786 whole entry, looked up): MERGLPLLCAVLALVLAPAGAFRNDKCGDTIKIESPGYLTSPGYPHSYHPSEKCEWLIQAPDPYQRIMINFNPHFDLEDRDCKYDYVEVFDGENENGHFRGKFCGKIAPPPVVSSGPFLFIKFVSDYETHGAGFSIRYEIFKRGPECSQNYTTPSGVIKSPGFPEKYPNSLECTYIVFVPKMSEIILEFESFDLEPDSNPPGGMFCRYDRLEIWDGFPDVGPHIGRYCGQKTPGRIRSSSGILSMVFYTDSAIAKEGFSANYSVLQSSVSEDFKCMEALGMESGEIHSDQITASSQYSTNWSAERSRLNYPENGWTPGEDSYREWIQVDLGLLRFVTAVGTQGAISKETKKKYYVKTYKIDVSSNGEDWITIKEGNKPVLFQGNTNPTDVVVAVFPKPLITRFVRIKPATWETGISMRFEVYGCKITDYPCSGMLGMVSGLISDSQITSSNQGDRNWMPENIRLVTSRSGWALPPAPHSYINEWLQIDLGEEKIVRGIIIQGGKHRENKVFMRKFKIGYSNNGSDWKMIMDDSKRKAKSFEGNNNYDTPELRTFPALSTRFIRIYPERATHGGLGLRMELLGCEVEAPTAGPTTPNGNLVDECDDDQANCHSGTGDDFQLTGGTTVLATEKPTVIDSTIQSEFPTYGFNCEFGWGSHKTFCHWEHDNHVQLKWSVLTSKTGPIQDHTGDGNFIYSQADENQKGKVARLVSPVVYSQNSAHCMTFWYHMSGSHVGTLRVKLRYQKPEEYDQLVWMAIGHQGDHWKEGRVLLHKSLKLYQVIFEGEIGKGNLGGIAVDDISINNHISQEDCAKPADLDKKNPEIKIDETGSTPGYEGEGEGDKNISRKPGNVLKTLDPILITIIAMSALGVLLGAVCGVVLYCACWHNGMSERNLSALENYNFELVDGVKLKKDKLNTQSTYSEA
As for `O=S(=O)(c1ccc(Cl)cc1)c1nc(-c2ccccc2F)oc1NCCN1CCOCC1`, the inhibition is 5.8% (inactive).

Consider `COc1ccc(CN2C3CCCC2CC(NC(=O)c2cccc(F)c2)C3)cc1` (configuration not stated), for which the inhibition is -2.7% (inactive).

Regarding `CCOCCCn1c(SCC(=O)Nc2cc(OC)ccc2OC)nc2ccccc2c1=O`, the inhibition was 6.3% (inactive).

As for `Cc1ccc(CC2CC(=O)N(c3ccc4c(c3)OCCO4)C2=O)cc1` (configuration not stated), the inhibition was 4.8% (inactive).

Regarding `C[C@H]1CC[C@]2(O[C@@H](CCO)C[C@@H](O)[C@@H]2O)O1`, the inhibition is 13.5% (inactive).

For the molecule `COc1ccc(Cl)cc1-c1cc(C(=O)Nc2cc(OC)c(OC)c(OC)c2)[nH]n1`, the inhibition is 5.6% (inactive).

As to `COc1ccc(CCN=C2SCC(=O)N2Cc2ccccc2)cc1OC`, the inhibition was 32.3% (active).

Regarding `COCCCNC(=O)c1c(F)c(F)c(F)c(F)c1F`, the inhibition is 8.4% (inactive).

`Cc1ccc2c(c1)C1CN(C)CCC1N2C(=S)Nc1ccc(Cl)cc1Cl` (configuration not stated): the inhibition was -11.4% (inactive).

On to `Cc1ccc2c(c1)-c1c(ssc1=S)C(C)(C)N2C(=O)CN1C(=O)c2ccccc2C1=O`, for which the inhibition is -1.5% (inactive).

For the molecule `CC1O[C@H](OC2C(COC3OC(CO)C(O)[C@H](O)C3O)OC(OC3CC[C@]4(C)C(CC[C@@]5(C)[C@@H]4C=C[C@]46OC[C@@]7(CCC(C)(C)C[C@H]74)C(O)C[C@@]56C)C3(C)C)C(O)C2O)C(O)C(O)C1O` (some centres not stated), the inhibition is 23.7% (active).

Turning to `COc1ccc(Cl)cc1NC(=O)NCC1CCN(Cc2ccccc2F)CC1`, the inhibition was -1% (inactive).

For `Cc1nn(CCCC(=O)NCc2ccccc2Cl)c(=O)c2nccn12`, the inhibition was 3.3% (inactive).

Turning to `CCOC(=O)/C=C/c1ccc(C(F)(F)F)cc1S(=O)(=O)NC(C)(C)C`, the inhibition was 26.8% (active).

With `Cc1onc(-c2ccccc2)c1C(=O)N1CCN(S(=O)(=O)c2ccccc2C(F)(F)F)CC1`, the inhibition is -195% (inactive).

Take `CCOCc1nnc(NC(=O)CSc2ccc(C)cc2)s1`: the inhibition was -1% (inactive).

`Cc1ccc(S(=O)(=O)N2CCN(S(=O)(=O)N3CCOCC3)CC2)cc1`: the inhibition is 0% (inactive).

For `COc1ccc(C(=O)NC2CC(C)(C)NC(C)(C)C2)cc1OC`, the inhibition was -3.8% (inactive).

Consider `O=C1N[C@H](Cc2c[nH]c3ccccc23)COC(=O)[C@H](Cc2ccc(F)cc2)C/C=C\C[C@H]1CC(=O)N(CCO)Cc1ccccc1`, for which the inhibition is 22.7% (active).

On to `CCc1nnc(NC(=O)c2ccc(S(=O)(=O)NC3CCCCC3)cc2)s1`, for which the inhibition was -10.5% (inactive).

As to `COc1ccccc1C1C(C(N)=O)=C(C)Nc2nc(CCCO)nn21` (configuration not stated), the inhibition is 3.8% (inactive).

Consider `O=[N+]([O-])c1ccc(NC(=S)N2CCN(c3ccccn3)CC2)cc1`, for which the inhibition was 5% (inactive).

Usually inhibition stands for the change of the read-out against control, counted positive when it falls.
